The values that follow come from PubChem BioAssay (NCI).

Molecules are shown by their SMILES. This is part of a sample that, as a whole, favours compounds with a hit. Of some 83,000 tested, about 20% had one in any assay.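 A percent growth of 40 corresponds to 60% growth inhibition; 0 means no net growth; -100 means all cells died. Active threshold: below 10.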 Activity calls are given as the source filed them.

The test system of this experiment is HT29 colon. Nature of the experiment: NCI-60 one-dose screen, 48 h (100 = growth as untreated, 0 = no growth, -100 = all killed). Particulars: 10 µM unless noted. As for the experimental part: Growth inhibition of the HT29 human tumor cell line is measured as a screen for anti-cancer activity. Cells are grown in 96 well plates and exposed to the test compound for 48 hours. Compounds are tested at a single concentration, which is 10^-5 M for most compounds. The reported endpoint is percent growth (GI% or GIPRCNT), where numbers from 0 - 100% represent growth inhibition, and numbers from -100% - 0 represent cell death. For example, a value of 40 represents 60% growth inhibition. A value of 0 means no net growth occurred over the course of the experiment. A value of -40 indicates 40% of cells at the beginning of the experiment died by the end of the experiment. A value of -100 means all cells are dead at the end of the experiment.
NCI-60 Human Tumor Cell Lines Screen was performed using the standard one-dose NCI protocol, which is described in more detail at https://dtp.cancer.gov/discovery_development/nci-60/default.htm.
Compounds with GIPRCNT values below 10 were considered active. Activity score was based on GIPRCNT using the following formula: […]
Score is 0 for GIPRCNT values of 100 or above, 50 for GIPRCNT values of 0, and 100 for GIPRCNT values of -100.
As for `CCN(CCO)CCNc1ccc(C)c2sc3cc(Cl)ccc3c(=O)c12`, the growth was -77.3% (active).
Consider `COc1ccc(/C=C/C(=O)c2ccc3cc(OC)c(OC)cc3c2)cc1OC`, for which the growth is 6.78% (active).
The result for `O=S(=O)(c1ccccc1)n1cc2c(c1-c1ccccc1)CCc1sc(Nc3ccccc3)nc1-2` reads 93% (inactive).
The result for `O=C(CN1C(=O)/C(=C\c2ccc(Cl)cc2)SC1=S)Nc1ncc(Cc2ccc(Cl)cc2)s1` reads 110% (inactive); that for `COc1cc2cc3c(=O)n4c(cc5cc(OC)ncc54)c(=O)n3c2cn1`, 111% (inactive); that for `CN(C)CCNc1cc(-c2ccccc2)nc2ccccc12`, -42.2% (active).
The result for `COc1ccc(Nc2nc(N/N=C/c3ccc(O)cc3)nc(Nc3ccc([N+](=O)[O-])cc3)n2)cc1` reads 105% (inactive); that for `O=c1oc2ccc(Br)cc2c(=O)n1-c1ccc(F)cc1F`, 97.7% (inactive); that for `COc1ccc2oc(=O)cc(Cn3cc(Cn4cnc5c4c(=O)n(C)c(=O)n5C)nn3)c2c1`, 99% (inactive).
Consider `O=C(Nc1ccc(Br)cc1F)c1cc(Cl)ccc1O`, for which the growth is 15.6% (inactive).
Consider `COC(=O)[C@H](NC(=O)C1(C)CCC[C@]2(C)[C@H]3C[C@H]4C(C(C)C)=C[C@]3(CC[C@@H]12)[C@@H]1C(=O)CCC(=O)[C@@H]14)C(C)C` (stereo not given in full), for which the growth was 109% (inactive).
On to `CC(=O)c1ccc(Nc2nc(NCCO)nc(Nc3ccc(Cl)cc3)n2)cc1`, for which the growth was 96.8% (inactive).
The result for `O=C(Nc1ccc(N2CCNCC2)cn1)c1[nH]ncc1Nc1ncnc2sc3c(c12)CCC3` reads -42.3% (active); that for `O=c1oc2ccc(I)cc2c(=O)n1-c1ccc(Br)cc1F`, 50% (inactive); that for `CN(CCc1ccccc1)C(=S)N(C(=O)c1ccc([N+](=O)[O-])cc1)c1ccc(Cl)cc1`, 92.7% (inactive).
The result for `COc1cc(/C=C/C(=O)c2ccc(Cl)cc2)cc(CN2CCCCC2)c1O` reads 19.4% (inactive); that for `CSc1nc2c(c(=O)[nH]1)N=C1c3ccccc3C(=O)C1C(c1ccccc1)N2` (stereo not given), 5.89% (active); that for `CCN(CC)CCCNc1ccnc2cc3ccccc3cc12`, 74.6% (inactive).
For the compound `Nc1n[nH]c2ccc([C@@H]3Nc4ccc5[nH]ncc5c4[C@H]4[C@H]5CCC(C5)[C@H]43)cc12`, the growth is 2.25% (active).
The result for `O=c1oc2ccc(Cl)cc2c(=O)n1-c1ccc(I)cc1F` reads 33.6% (inactive); that for `Cc1cc(Br)c(N)c(Br)c1`, 106% (inactive); that for `Cc1nc(Nc2ccccn2)sc1C(=O)/C=C/c1ccc(Cl)cc1`, 5.45% (active).
For `COc1nccc2cc3c(=O)n4c(cc5ccccc54)c(=O)n3c12`, the growth is 112% (inactive).
The value for `CCc1ccc(CNCC(O)c2ccccc2)cc1` (stereo not given) was 28.7% (inactive).
The result for `O=C(Nc1ccc(I)cc1F)c1cc(Br)ccc1O` reads 30.4% (inactive); that for `COC(=O)/C(CCC=C(C)C)=C1\[C@@H](OC(C)=O)C[C@@]2(C)[C@H]1C[C@@H](O)[C@H]1[C@@]3(C)CC[C@H](NCc4ccccc4)[C@@H](C)[C@@H]3CC[C@@]12C`, 14.8% (inactive).
The value for `CC(C)c1ccc(S(=O)(=O)NC(=O)NC2CCCC2)cc1` was 108% (inactive); that for `CN=c1ccc2nc3ccc(N)cc3sc-2c1` was 84.6% (inactive); that for `S=C1NC2(c3ccccc3)CCC(=S)N2c2ccccc21` (stereo not given) was 105% (inactive).
On to `O=C(/C=C/c1ccc(C(F)(F)F)cc1)c1ccc(Nc2nc(NCCO)nc(N3CCOCC3)n2)cc1`, for which the growth is 7.26% (active).
As for `O=C(Nc1ccc(I)cc1F)c1cc(Cl)ccc1O`, the growth is 33.5% (inactive).
In the case of `COc1cc(C2CC(c3ccc(Nc4nc(NCCO)nc(N5CCOCC5)n4)cc3)=NN2c2cc(Cl)cc(Cl)c2)cc(OC)c1OC` (stereo not given), the growth was 33.6% (inactive).
The value for `O=C(N/N=C/c1ccccc1Cl)C(=O)Nc1cccc(C(F)(F)F)c1` was 97.4% (inactive); that for `O=c1oc2ccc(Cl)cc2c(=O)n1-c1ccc(Cl)cc1F` was 7.06% (active).
Turning to `O=S(=O)(c1ccc(NC(=S)NC23CC4CC(CC(C4)C2)C3)cc1)N1CCCCC1`, the growth is 94.1% (inactive).
The result for `O=C(Nc1ncc(Cc2cccc(C(F)(F)F)c2)s1)C1COc2ccccc2O1` (stereo not given) reads 84.9% (inactive).
The result for `COc1cc(/C(C#N)=C/c2nc3c(N4CCOCC4)nc(Cl)nc3n2C)cc(OC)c1OC` reads 9.95% (active); that for `CN1C(=O)N(C)C2C1NN=c1s/c(=C\c3ccc(Cl)cc3Cl)c(=O)n12` (stereo not given), 15% (inactive); that for `CCOc1ccc2nc(C)cc(Nc3ccc(Br)cc3)c2c1`, 77.8% (inactive).
The result for `COc1ccc(Cn2cc(Cn3cc(C=C4C(=O)NC(=O)NC4=O)c4ccccc43)nn2)cc1` reads 117% (inactive).
